About 2,100 (0.66%) of roughly 320,000 compounds were called active. Another 53% or so got no clear call; they are omitted. Calls follow the shape of the dose curve; as a rule, active = well fitted inhibition curve with a large enough effect in the signal ratio, with a control signal flat (not every such curve was filed as active); inconclusive = small, poorly fitted or top-dose-only effect, or effect the other way, or a change in a side signal; inactive = flat fitted curve, though single readings scatter; the % refers to the signal ratio. The full list was thinned out, with actives kept by preference.
experiment: qHTS Assay for Lipid Storage Modulators in Drosophila S3 Cells; conditions: BODIPY lipid droplet fluorescence, 18-24 h, cells fed with added oleic acid; cell number change: measured here: cell count max response; series mostly up to 46.1 µM;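 as to cell number change: cells counted by Cell Tracker Red CMTPX staining in the red channel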
Procedure, shortened: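 Drosophila S3 cells loaded with oleic acid (400 uM, as added) and compounds at several concentrations; lipid droplets imaged by 488-nm laser-scanning cytometry, 500–530 nm intensity and object ratio to cell channel. Percent activity normalized to 20 uM Triacsin C.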
Potency is read from the fitted curve at half-maximal effect.

**Q.** For `O=C(Nc1ccc(Cl)cc1)C1CCCC1`, which Potency is on record?
**A.** Its Potency is “inactive”.

**Q.** What about the cell number change of the same compound?
**A.** The cell number change was -15.4%.

**Q.** For `Cc1ccc(NC(=O)c2ccccc2NS(=O)(=O)c2ccc(Cl)s2)cc1S(=O)(=O)N1CCOCC1`, which Potency is on record?
**A.** Its Potency is “inactive”.

**Q.** What about the cell number change of the same compound?
**A.** Its cell number change is 11.6%.

**Q.** For `CN(C)S(=O)(=O)c1cccc(C(=O)NCCOC(=O)c2cc(F)c(F)cc2Cl)c1`, which Potency is on record?
**A.** Its Potency is “inactive”.

**Q.** What about the cell number change of the same compound?
**A.** Its cell number change is 5.13%.

**Q.** What does the source list for `O=C(O)c1ccc(N2C(=O)CC(N3CCN(c4cccc(Cl)c4)CC3)C2=O)cc1` (stereo unspecified)?
**A.** Potency: inactive; cell number change: -9.85%

**Q.** Which results are given for `CCN1CCN(CC(=O)Nc2ccc(N(C)C)cc2)CC1`?
**A.** Potency: inactive; cell number change: 14.8%

**Q.** For `Cc1ccc(C(=O)N2CCN(c3ccccc3)CC2)cc1S(=O)(=O)N1CCOCC1`, which Potency is on record?
**A.** Its Potency is “inactive”.

**Q.** And the cell number change?
**A.** Its cell number change is 22%.

**Q.** Which results are given for `Cc1cc(C)c(C#N)c(SCCN2CCCCC2)n1`?
**A.** Potency: inactive; cell number change: -24.3%

**Q.** Which Potency does the source give for `N#Cc1nc(-c2cccs2)oc1NCc1ccc(Cl)cc1` here?
**A.** Its Potency is “inactive”.

**Q.** With `N#Cc1c(-c2ccco2)cc(-c2ccccc2)[nH]c1=O` as the compound, how does the Potency read?
**A.** Its Potency is “inactive”.

**Q.** For `COc1ccc(N2CCN(CC(=O)Nc3cccc(S(=O)(=O)N4CCOCC4)c3)CC2)cc1`, which Potency is on record?
**A.** The Potency was 16.4 µM (active).

**Q.** And the cell number change?
**A.** The cell number change was -21.6%.

**Q.** With `COCCN(C(=O)c1ccco1)c1nnc(-c2ccc(F)cc2)s1` as the compound, how does the Potency read?
**A.** Its Potency is “inactive”.

**Q.** And the cell number change?
**A.** The cell number change was 4.04%.

**Q.** What does the source list for `CC(=O)Nc1ccc(NC(=O)CNC(=O)c2sc3ccccc3c2Cl)cc1`?
**A.** Potency: inactive; cell number change: 0.461%

**Q.** With `Cc1ccc(C)c(SCC(=O)NCc2ccco2)c1` as the compound, how does the Potency read?
**A.** The Potency was “inactive”.

**Q.** What about the cell number change of the same compound?
**A.** The cell number change was -4.84%.

**Q.** Which Potency does the source give for `COC(=O)N1[C@H](Cc2ccccc2)C=C[C@]1(C)C(=O)NCc1ccccn1` here?
**A.** Its Potency is “inactive”.

**Q.** What about the cell number change of the same compound?
**A.** The cell number change was 11.5%.

**Q.** With `O=C(CCOc1ccccc1)Nc1ccnn1C1CCN(C(=O)CCC(F)(F)F)CC1` as the compound, how does the Potency read?
**A.** The Potency was “inactive”.

**Q.** With `COc1cccc(OC)c1NC(=O)C1CCCN1C(=O)NCc1ccccc1` (stereo unspecified) as the compound, how does the Potency read?
**A.** The Potency was 29.1 µM (active).

**Q.** What about the cell number change of the same compound?
**A.** Its cell number change is -20.9%.

**Q.** What does the source list for `CCOc1ccc(S(=O)(=O)N2CCCC(C(=O)N3CCOCC3)C2)cc1C` (stereo unspecified)?
**A.** Potency: 2.31 µM (active); cell number change: -23.5%

**Q.** Which Potency does the source give for `CC1CCCCC1NC(=O)c1ccc(S(=O)(=O)NCC2CCCO2)cc1` (stereo unspecified) here?
**A.** Its Potency is “inactive”.

**Q.** And the cell number change?
**A.** The cell number change was 3.19%.

**Q.** Which Potency does the source give for `CCOC(=O)[C@H]1[C@H]2COc3ccccc3[C@@H]2N2C(=O)c3ccc(Cl)cc3NC(=O)[C@@]12C` here?
**A.** Its Potency is “inactive”.

**Q.** What about the cell number change of the same compound?
**A.** Its cell number change is -18.8%.

**Q.** For `CC(C)CN(CC(C)C)C(=O)COn1nnc2ccc(S(=O)(=O)N3CCOCC3)cc21`, which Potency is on record?
**A.** The Potency was “inactive”.

**Q.** And the cell number change?
**A.** Its cell number change is 3.81%.

**Q.** Which Potency does the source give for `Cc1nc(NC(=O)COC(=O)CCc2nc3ccccc3s2)c(Cl)cc1Cl` here?
**A.** Its Potency is “inactive”.

**Q.** And the cell number change?
**A.** The cell number change was 8.53%.

**Q.** For `N#C/C(=C\c1ccccc1OCC(=O)O)c1nc2ccccc2[nH]1`, which Potency is on record?
**A.** Its Potency is “inactive”.

**Q.** What does the source list for `O=C(Cn1cc([N+](=O)[O-])cn1)Nc1nccs1`?
**A.** Potency: inactive; cell number change: 10.2%

**Q.** Which Potency does the source give for `O=C(Nc1ccc(NC(=O)c2cccc([N+](=O)[O-])c2)cc1)c1cccc([N+](=O)[O-])c1` here?
**A.** Its Potency is “inactive”.

**Q.** And the cell number change?
**A.** Its cell number change is -4.74%.

**Q.** For `Cn1cccc1CC(=O)N/N=C/c1ccc(Cl)cc1`, which Potency is on record?
**A.** Its Potency is “inactive”.

**Q.** What about the cell number change of the same compound?
**A.** Its cell number change is -7.57%.

**Q.** For `CCOc1ccc(NC(=O)CN2C(=O)C3CCCN3C2=O)cc1` (stereo unspecified), which Potency is on record?
**A.** The Potency was “inactive”.

**Q.** With `O=C(COc1ccccc1)N1CCNC1=O` as the compound, how does the Potency read?
**A.** The Potency was 11.6 µM (active).

**Q.** And the cell number change?
**A.** The cell number change was -10.9%.

**Q.** What does the source list for `Cc1c(/C=N/NC(=O)c2cc(Br)ccc2O)c(=O)n(C)c(=O)n1C`?
**A.** Potency: 5.8 µM (active); cell number change: -6.52%

Reference: PubChem BioAssay AID2685 (National Center for Advancing Translational Sciences (NCATS), 2010)
